Screening data from PubChem.
FAS-TE inh – FAS thioesterase domain inhibitors, primary screen, biochemical, fluorescence intensity, uHTS | recombinant FAS-TE, OMFH fluorogenic substrate, fluorescence endpoint | AID 602261, 2012 | Fatty acid synthase (Homo sapiens), P49327 | inhibition, % at 15 µM | 360,000 tested, 0.67% active;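 active means compounds whose normalised, plate-corrected inhibition of enzyme fluorescence in the single-dose primary screen is 50% or more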;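 further: 0% = DMSO with enzyme and 100% = substrate without enzyme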
rCAG binder – binders of r(CAG) RNA repeats, primary screen, biochemical, fluorescence | r(CAG) RNA repeat, TO-PRO-1 dye displacement fluorescence | inhibition, % at 3 µM | 370,000 tested, 1.3% active | AID 651821, 2012;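 active means inhibition above the plate cutoff, the mean of all test compounds on that plate plus 3 SD, cut at about 35% in these data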;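 further: 0% = DMSO alone and 100% = 100 µM mitoxantrone as full dye displacement; higher means more dye released from RNA so lower well fluorescence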
NadD block – inhibitors of S. aureus NadD, primary screen, biochemical, colorimetric, uHTS. Nicotinate-nucleotide adenylyltransferase NadD (Staphylococcus aureus N315). purified NadD enzyme, colorimetric absorbance read-out. inhibition, % at 20 µM. 360,000 tested, 0.78% active; in the data active means inhibition above about 26%
NR3A LBD binder – binders of NR3A ligand-binding domain, primary screen, biophysical, differential scanning fluorimetry, uHTS. NR3A LBD differential scanning fluorimetry, Tm shift; 0% = protein alone, 100% = glycine-bound protein. Glutamate receptor ionotropic, NMDA 3A (GRIN3A) ligand-binding domain. Tm shift relative to glycine control, % at 25 µM. AID 1259313, 2017. 340,000 tested, 2.5% active;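 active means melting temperature shift of at least 10% of the positive control shift, at one fixed dose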
Active calls of the source: *; . = no result shown. Most compounds without a hit are left out; they make up all but 4.3% or so of the library.

SMILES	FAS-TE inh	rCAG binder	NadD block	NR3A LBD binder
O=C(Nc1ccc(Cl)cc1)Nc1nnc(CSc2ccc(Cl)cc2)s1	6	5	15	27*
COc1ccccc1Nc1nc(-c2ccc([N+](=O)[O-])cc2)nc2ccccc12	21	0	6	39*
COc1ccc(NC(=O)CSc2ccccc2)c(OC)c1	-2	1	-7	1
C[C@@H]1ON(C)[C@H]2C[C@H]3c4cc(-c5cccc(Cl)c5)ccc4CCN3C[C@@H]12	.	1	.	.
O=C(Nc1ccccc1)Nc1ccc(Cl)c([N+](=O)[O-])c1	19	6	-3	23*
COc1ccc(C(=O)CSC2=C(C#N)C3(CCCCC3)C(C#N)=C(N)N2)cc1	6	10	2	0
Cc1ccc(S(=O)(=O)NC(=O)COc2ccc([N+](=O)[O-])cc2)cc1	0	2	3	17*
COc1ccc(/C=N/NC(=O)c2cc(-c3ccccc3)nc3ccccc23)cc1O	8	19	10	7
COC1=C[C@H](C(=O)NCc2ccc(Br)cc2)[C@H](C)[C@@H](c2ccccc2)CC1=O	.	6	.	.
COc1ccc(NC(=O)CSc2nc(C)cc(=O)[nH]2)cc1OC	.	2	.	.
Cc1ccc(C2CC2C(=O)NNC(=S)Nc2ccc(Cl)cc2)cc1 (stereo unspecified)	3	27	8	12*
O=C(Nc1nncs1)c1cccc(S(=O)(=O)N2CCCC2)c1	-6	-1	2	-1
CC(C)[C@H](NC(=O)[C@H](Cc1ccccc1)NC(=O)OC(C)(C)C)C(=O)N1CCC2CCN(S(=O)(=O)c3ccccc3)CC21 (stereo partly specified)	.	3	.	.
Cc1ccc(S(=O)(=O)N2[C@@H](c3ccccc3F)C(C(=O)O)=CC[C@H]2c2ccc(Cl)c(Cl)c2)cc1	21	74*	14	-20
C=CCn1c(N)c(C(=O)Nc2cccc(C)c2)c2nc3ccccc3nc21	24	34	-11	18*
CCOC(=O)N1CCN(C(=O)C[C@@H]2C(=O)N(CCc3ccc(Cl)cc3)/C3=C/CCCCC[C@@]32C(=O)OCC)CC1	.	5	.	.
CC1(C)CC(=O)C=C(Nc2ccccc2NC(=O)c2cc(F)cc(F)c2)C1	.	0	.	.
C[C@@H]1ON(C)[C@H]2C[C@H]3c4[nH]c5cccc(Br)c5c4CCN3C(=O)[C@@H]12	.	3	.	.
CN(/N=C/c1ccc(O)cc1O)c1ncc(C(F)(F)F)cc1Cl	27	2	2	26*
C=CCOc1ccc(Br)cc1/C=C1/SC(=Nc2ccc(C(=O)O)cc2)NC1=O	2	13	28	2
CC(=O)C1=C(C)OC(N)=C(C#N)C1c1ccncc1 (stereo unspecified)	-2	2	-5	11*
C=C(C)COc1ccc(-c2nc(N)ncc2-c2ccc(Br)cc2)c(O)c1	24	10	-3	12*
O=C(c1cccs1)n1ccc2ccc(-c3ccc4ccn(Cc5ccccc5)c4c3)cc21	.	20	.	.
Cc1ccc(S(=O)(=O)NC(=O)c2cccc(Br)c2)cc1	-2	7	-10	0
c1ccc(CCn2nnc(-c3ccc(N4CCOCC4)cc3)n2)cc1	.	6	.	.
SMILES	FAS-TE inh	rCAG binder	NadD block	NR3A LBD binder
Cc1ccccc1COc1ccc(/C=C(\C#N)C(N)=O)cc1	2	-2	-11	6
O=C(O)c1cc(N/N=C/c2ccc(N3CCOCC3)s2)ccc1Cl	-6	75*	13	0
O=C(COC(=O)c1ccc2[nH]c3c(c2c1)CCCC3)Nc1ccccc1Cl	-3	3	-3	13*
COc1cccc(/C=N/Nc2ccc([N+](=O)[O-])cc2)c1O	2	19	-2	36*
COc1ccc(-c2cccc(-c3cc(=O)oc4cc(OC)cc(OC)c34)c2)cc1	16	2	-1	15*
Cc1ccc(Cc2c(-c3cccc(Cl)c3)nc3ccc(Br)cn23)cc1	6	44*	18	.
COc1cccc(-c2ccc(CC[C@H]3O[C@H]4CC[C@@H](CO)O[C@H]4C[C@H]3NS(C)(=O)=O)cc2)c1	.	7	.	.
C=C(C)COc1ccc(-c2[nH]ncc2Oc2ccccc2OC)c(O)c1	-111	-1	4	16*
CCNC(=O)C[C@H]1CC[C@H]2[C@@H](COc3ccc(NC(=O)Nc4ccccc4)cc3C(=O)N2C)O1	.	2	.	.
O=C(Nc1ccc(-c2nc3ccccc3[nH]2)cc1)c1ccc2c(c1)OCO2	1	8	23	30*
COC(=O)C1CN(Cc2cn(Cc3ccc(C)cc3)nn2)CCS(=O)(=O)N1Cc1ccccc1 (stereo unspecified)	.	-1	.	.
Cn1cccc1/C=C1\SC(=Nc2cccc(O)c2)NC1=O	1	12	2	26*
CCOC(=O)c1cc(-c2ccccc2)nn1CC1CC(c2ccc(OC)cc2)=NO1 (stereo unspecified)	24	-1	-16	13*
CC(C)(C)n1nc2c(c1NC(=O)COc1ccc(Cl)cc1)CSC2	6	.	46*	0
O=C(NCc1ccccc1)[C@H]1CCCN1C(=O)[C@H]1CCCN1C(=O)c1cccc(F)c1	.	1	.	.
COc1ccc(CCNC(=O)c2cccc(S(=O)(=O)N3CCCCC3)c2)cc1	7	-1	-10	-1
COc1ccc(/C=C(\C#N)c2nc3ccccc3[nH]2)cc1O	0	4	2	7
Nc1nonc1-n1nnc(C(=O)N/N=C/c2ccc(OCc3ccccc3)cc2)c1CN1CCCCC1	19	7	22	18*
O=C(c1cccc(F)c1)N(Cc1ccccn1)CC1CCCO1 (stereo unspecified)	.	0	.	.
O=C(Nc1cccc(Br)c1)c1ccc2c(c1)SC1=NS(=O)(=O)CCN12	3	12	2	18*
COC(=O)[C@]12C[C@H](CC(=O)N3CCCC3)C(=O)N(Cc3cccc4ccccc34)C1=C[C@H](C(C)C)O[C@@H]2C1CC1	.	5	.	.
CC(C)(C)c1ccc(CC(=O)N2CCC2(C)C(=O)NS(=O)(=O)c2cccc(C#N)c2)cc1 (stereo unspecified)	-13	30	-11	.
CCC(C)Nc1nc(Cl)nc(NCCOc2ccccc2)n1 (stereo unspecified)	37	-6	-4	13*
O=C1C(Cl)=C(N2CCCCCC2)C(=O)N1c1ccc(Cl)cc1	17	5	0	0
CSc1ccc(C(c2c(C)[nH][nH]c2=O)c2c(C)[nH][nH]c2=O)cc1	3	8	-2	-1
CC(C)CCN1C(=O)c2cccc3c(N)ccc(c23)C1=O	-148	-452	-5	14*
